Compound activity (PubChem)
HCV NS3h FP: blocks HCV NS3 helicase binding to DNA. NS3h Cy5-dT15 DNA binding, fluorescence polarization. inhibition, % at 100 µM. actives 1.6% (n = 16,000);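 active means inhibition above the average over every tested compound plus 3 SD, cut at about 40% in these data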
Cy5 interf NS3h: enhances or quenches Cy5 fluorescence in NS3h assay. actives 6% (n = 16,000). fluorescence interference ratio at 100 µM. AID 720488. Cy5-dT15 DNA with NS3h, fluorescence interference; actives lie on both sides; signal over control mean, under 1 quenches;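 active means compound fluorescence over control fluorescence at most 0.8, a quencher, or at least a set upper limit, an enhancer; inactive means ratio between 0.8 and the set upper limit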
* hit, by the source's call. A selection: hits, their analogues and other compounds. The true share with any hit is near 6.9%.

SMILES | HCV NS3h FP | Cy5 interf NS3h
C=CCN1C(=O)/C(=C\c2ccc(Br)c([N+](=O)[O-])c2)SC1=S | 18 | 0.65*
Cc1ccccc1CN1CCN(S(C)(=O)=O)CC1 | 10 | 0.96
COCCN1C(=O)/C(=C/c2ccc(O)cc2)SC1=S | 19 | 0.88
O=[N+]([O-])c1ccc(N2CCN(CCO)CC2)cc1NCCc1ccccc1 | 8 | 0.96
COc1c(Cl)cc(C(=O)Nc2ccc(-c3nc4ccccc4o3)c(O)c2)cc1Cl | -6 | 1
COC(=O)C(=Cc1cc(Br)c(OCc2ccc([N+](=O)[O-])cc2)c(OC)c1)C(=O)OC | 6 | 0.75*
CC1=NN(c2cccc(C(=O)O)c2)C(=O)/C1=C\c1ccc(N(C)C)cc1 | 4 | 1
Cc1nc2sc3c(c2c(=O)n1-n1cccc1)CCCC3 | 13 | 0.96
CC1(C)C/C(=N/O)c2cc3c(nc2C1)CCCC3 | 8 | 1.2
COc1ccccc1NC(=O)c1ccc(OC2CSC2)cc1 | 11 | 0.97
Cc1ccc(-c2ccc(/C=C3/SC(=S)NC3=O)o2)cc1Cl | 6 | 0.77*
COc1ccc(-c2cc(C(F)(F)F)n3nc(C(=O)NCCCn4ccnc4)c(Cl)c3n2)cc1 | 2 | 0.68*
CCN(CC)CC#CCC(C(=O)c1ccccc1)C(=O)C(C)(C)OC (stereo unspecified) | -13 | 0.95
CCOC(=O)c1c(-c2ccccc2)oc2ccc(OCC(=O)c3ccc(OC)cc3)cc12 | 16 | 0.87
COc1ccc(/C=C2/SC(=S)NC2=O)cc1OCc1ccc(Cl)cc1 | 8 | 1
CCN(CC)CC(O)COc1ccccc1 (stereo unspecified) | -6 | 0.99
CCOC(=O)Nc1cc([N+](=O)[O-])ccc1Cl | 19 | 0.98
O=C(O)COc1ccc(N2C(=O)c3c(Cl)c(Cl)c(Cl)c(Cl)c3C2=O)cc1 | 10 | 0.95
O=C(CSc1cc(Cl)ccc1Cl)Nc1cccc(Br)c1 | 7 | 0.93
Cc1ccc(/C=C/C(=O)Nc2ccc(Cl)cc2Cl)o1 | 26 | 0.92
CS(=O)(=O)N1CCN(Cc2ccccc2Cl)CC1 | 1 | 0.61*
O=C(/C=C/c1cc2c(cc1Br)OCCO2)c1c(-c2ccccc2)c2cc(Cl)ccc2[nH]c1=O | 0 | 1
Cc1ccc(N2C(=O)NC(=O)/C(=C\c3ccc(-c4ccc([N+](=O)[O-])cc4Cl)o3)C2=O)cc1 | 6 | 0.88
CC1(C)COC(=O)/C1=N\Nc1ccc([N+](=O)[O-])cc1 | 3 | 1
O=C(/C=C1/Nc2ccccc2NC1=O)Nc1cccc(C(F)(F)F)c1 | 5 | 0.93
SMILES | HCV NS3h FP | Cy5 interf NS3h
Cc1ccc(CSCCNC(=O)CN(c2cccc([N+](=O)[O-])c2)S(=O)(=O)c2ccccc2)cc1 | 20 | 1.1
Cc1ccc(NC(=O)CCCOc2ccccc2)c(Br)c1 | 2 | 1
Cc1ccc(C(=O)N/N=C\C=C\c2ccc([N+](=O)[O-])cc2)cn1 | 5 | 1
CCCC(=O)Nc1ccc(N2CCOCC2)cc1 | 3 | 0.74*
CC12CC3(C)CC(C)(C1)CC(C(=O)NCCO)(C2)C3 | 14 | 1.3*
Cc1ccc(N2C(=O)CC(N3CCC(C)CC3)C2=O)cc1 (stereo unspecified) | 10 | 1.2*
Nn1c(Nc2ccccc2)nc2ccccc21 | -1 | 1
N#Cc1ccc2c(c1)nc1c3cccc4cccc(c(=O)n21)c43 | -4 | 0.65*
O=C(Nc1cccc(NC(=O)c2ccc(Cl)cc2Cl)c1)c1ccccc1F | -18 | 0.84
Cc1ccc(NC(=O)COc2ccc3ccccc3c2)cc1 | 11 | 1.4*
Cc1ccc(-c2nc3ccccn3c2NC(=O)c2ccccc2)cc1 | 20 | 0.78*
O=C(Nc1c(-c2ccccc2)nc2ccc(Cl)cn12)c1ccc(F)cc1 | 10 | 0.96
Cc1ncc([N+](=O)[O-])n1Cc1ccccc1Cl | 0 | 1
COc1cc(-c2cc(C(F)(F)F)n3ncc(C(=O)Nc4cccc5ccccc45)c3n2)cc(OC)c1OC | -1 | 1.1
CC(C)(C)C1=NN(C(=O)c2ccc([N+](=O)[O-])cc2)C(O)(C(F)(F)F)C1 (stereo unspecified) | 15 | 0.67*
O=C1NN(c2ccc(Br)cc2)C(=O)/C1=C\c1ccc(-c2cccc(C(=O)O)c2)o1 | 23 | 0.93
O=[N+]([O-])c1ccc(-c2cn3c(n2)sc2ccccc23)cc1 | 2 | 0.65*
COC(=O)c1ccc(/C=N\NC(=O)/C(=C/c2ccc(N(C)C)cc2)NC(=O)c2ccccc2)cc1 | 21 | 1.1
O=C(COc1ccc([N+](=O)[O-])cc1)Nc1ccc(Cl)cn1 | 16 | 0.98
CC(C1CC1)N(Cc1ccccc1)C(=O)Nc1cccc([N+](=O)[O-])c1 (stereo unspecified) | 7 | 0.61*
O=C(O/N=C(\c1ccncc1)c1ccc([N+](=O)[O-])cc1)c1ccccc1F | 12 | 0.99
N/C(=N/OC(=O)c1ccc(I)cc1)c1ccc(Cl)cc1 | 8 | 1.1
